An excerpt weighted towards active compounds, which were near 1.1% of everything screened.
SARS PLP yeast – qHTS of Yeast-based Assay for SARS-CoV PLP; S. cerevisiae expressing SARS-CoV PLpro, growth rescue; Potency, µM (highest dose often 32.9 µM), for the others: at the highest dose activity, positive = growth rescue, most hits filed as activators; actives 0.19% (n = 330,000); AID 485353, 2010; calls by dose curve; further: 0% is about no effect; nearly all actives have a fitted effect of over 55% in size
AmpC detergent – qHTS Inhibitors of AmpC Beta-Lactamase (assay with detergent); P00811; Potency, µM (series often up to 114 µM), without a hit: at the highest dose activity change, negative = inhibition, usual class: inhibitors; actives 0.041% (n = 370,000); AmpC hydrolysis of nitrocefin, absorbance 480 nm, 0.01% Triton; AID 485294, 2010;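 further: 0% = no-compound wells and -100% = no-enzyme wells; nearly all actives have a fitted effect of over 25% in size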
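AmpC (5.3 nM in the dispensed reagent) in 20 mM phosphate pH 7.0 with 0.01% (detergent screen) or 0.0001% Triton X-100 was preincubated with compounds for 15 min at room temperature. Nitrocefin was then added from an 800 uM solution, and hydrolysis was followed at 480 nm.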
Giardia FBPA inh-1 – qHTS Assay for Inhibitors of Fructose-1,6-bisphosphate Aldolase from Giardia Lamblia. purified Giardia FBPA. A8B2U2. Potency, µM (highest dose often 59.6 µM), for inactives: top-dose activity, negative = inhibition, most hits filed as inhibitors. actives 0.71% (n = 290,000). AID 2451, 2010; further: on the % scale 0 is the no-effect control and ±100 the full control effect; nearly all actives have a fitted effect of over 55% in size
Target sequence (A8B2U2 whole entry, looked up): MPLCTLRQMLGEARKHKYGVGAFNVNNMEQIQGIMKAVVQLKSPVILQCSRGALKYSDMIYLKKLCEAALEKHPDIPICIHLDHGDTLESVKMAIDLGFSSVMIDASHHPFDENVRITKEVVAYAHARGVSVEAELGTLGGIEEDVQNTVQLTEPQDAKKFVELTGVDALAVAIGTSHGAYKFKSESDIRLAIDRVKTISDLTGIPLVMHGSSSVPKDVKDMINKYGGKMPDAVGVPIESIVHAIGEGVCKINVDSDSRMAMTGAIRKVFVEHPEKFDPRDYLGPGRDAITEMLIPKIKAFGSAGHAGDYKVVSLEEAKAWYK
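40 nM FBPA preincubated 10 min at RT with compound (up to 57.5 uM final), then substrate plus GAPDH/TPI/NAD/arsenate coupling and diaphorase/resazurin added. Fluorescence read after 20 min at RT, 525/598 nm.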
AmpC inh no detg – qHTS Inhibitors of AmpC Beta-Lactamase (assay without detergent); P00811; AID 485341, 2010; actives 0.52% (n = 330,000); Potency, µM (top dose mostly 57.1 µM), inactives show top-dose activity change, negative = inhibition, actives largely listed as inhibitors; AmpC nitrocefin hydrolysis, absorbance 480 nm, 0.0001% Triton;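 further: plate controls were no compound for no effect and no enzyme for full effect; nearly all actives have a fitted effect of over 20% in size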
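AmpC (5.3 nM in the dispensed reagent) in 20 mM phosphate pH 7.0 with 0.01% (detergent screen) or 0.0001% Triton X-100 was preincubated with compounds for 15 min at room temperature. Nitrocefin was then added from an 800 uM solution, and hydrolysis was followed at 480 nm.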
Giardia growth – qHTS Assay for Inhibitors of Fructose-1,6-bisphosphate Aldolase from Giardia Lamblia: Giardia lamblia growth inhibition. shares compounds with Giardia FBPA inh-1. AID 2785, 2010. actives 5% (n = 1,500). Potency, µM (titrated, usually from 57.5 µM), for the others: top-dose activity change, negative = inhibition, usual class: inhibitors. Giardia lamblia trophozoite growth inhibition;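 further: trophozoites exposed to compound for 48 h at 37 °C; on the % scale 0 is the no-effect control and ±100 the full control effect; nearly all actives have a fitted effect of over 70% in size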
Mammalian tox – qHTS Assay for Inhibitors of Fructose-1,6-bisphosphate Aldolase from Giardia Lamblia: Mammalian cellular toxicity. AID 2786, 2010. mammalian cell viability counter-screen, qHTS. Potency, µM (series often up to 57.5 µM), for inactives: top-dose viability change, negative = toxicity, actives largely listed as inhibitors. actives 4% (n = 1,500). shares compounds with Giardia FBPA inh-1;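 further: Chinese hamster ovary cells used as mammalian cytotoxicity surrogate; viability measured as cellular ATP by luminescence; compound exposure lasted 48 h before reading; on the % scale 0 is the no-effect control and ±100 the full control effect; nearly all actives have a fitted effect of over 60% in size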
Giardia FBPA inh-2 – qHTS Assay for Inhibitors of Fructose-1,6-bisphosphate Aldolase from Giardia Lamblia: Primary screen confirmation | shares compounds with Giardia FBPA inh-1 | purified Giardia aldolase enzyme activity, qHTS | Potency, µM (series often up to 57.5 µM), for inactives: at the top dose activity change, negative = inhibition, hits mostly inhibitors | actives 5% (n = 1,500); further: on the % scale 0 is the no-effect control and ±100 the full control effect; nearly all actives have a fitted effect of over 45% in size
Rabbit FBPA inh – qHTS Assay for Inhibitors of Fructose-1,6-bisphosphate Aldolase from Giardia Lamblia: Rabbit FBPA Selectivity | Potency, µM (top dose mostly 57.5 µM), for inactives: at the top dose activity, negative = inhibition, hits mostly inhibitors | shares compounds with Giardia FBPA inh-1 | actives 4% (n = 1,500) | Rabbit muscle FBPA enzyme inhibition, selectivity counter-screen; further: on the % scale 0 is the no-effect control and ±100 the full control effect; nearly all actives have a fitted effect of over 60% in size
Target sequence (P00883 whole entry, looked up): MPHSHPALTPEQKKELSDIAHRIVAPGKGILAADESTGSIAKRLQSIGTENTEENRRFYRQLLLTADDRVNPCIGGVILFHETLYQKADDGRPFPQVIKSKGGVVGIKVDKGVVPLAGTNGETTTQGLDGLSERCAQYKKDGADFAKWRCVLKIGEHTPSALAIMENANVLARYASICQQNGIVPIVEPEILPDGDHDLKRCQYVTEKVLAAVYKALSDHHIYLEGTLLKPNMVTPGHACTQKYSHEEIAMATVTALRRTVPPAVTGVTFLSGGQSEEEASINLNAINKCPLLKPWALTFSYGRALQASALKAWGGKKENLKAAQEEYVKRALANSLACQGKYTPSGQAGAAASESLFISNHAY
GAPDH counter – qHTS Assay for Inhibitors of Fructose-1,6-bisphosphate Aldolase from Giardia Lamblia: Coupling assay counterscreen confirmation. GAPDH coupling enzyme counterscreen, biochemical, qHTS. Potency, µM (doses to about 57.5 µM), without a hit: top-dose activity change, negative = inhibition, usual class: inhibitors. shares compounds with Giardia FBPA inh-1. actives 6% (n = 1,500). AID 2795, 2010; further: on the % scale 0 is the no-effect control and ±100 the full control effect; nearly all actives have a fitted effect of over 55% in size
Active calls of the source: *; u = inconclusive; x = no result given; [ ] = remark or other dose. Unless noted, the call rests on the fitted dose curve; in most records, active means well fitted curve in the direction sought with a large enough effect; inconclusive means small, poorly fitted or top-dose-only effect, or another doubt; inactive means no such curve, though single readings can be large; an effect the other way counts as inactive or inconclusive. Potency means the concentration at half of the fitted maximal effect.

SMILES	SARS PLP yeast	AmpC detergent	Giardia FBPA inh-1	AmpC inh no detg	others
Cc1nnc(N/N=C/c2cccc(OCc3ccc(Cl)c(Cl)c3)c2)n1N	-26%	-16%	18µM*	78%	Giardia growth=u;Mammalian tox=1%;Giardia FBPA inh-2=u;Rabbit FBPA inh=-19%;GAPDH counter=u
COCCCNC(=O)C(=O)NCCCOC(C)C	0%	1%	1%	0.28µM*
COc1ccc(C2=Nn3c(nnc3-c3cccc(OC)c3OC)SC2)cc1	x	x	5%	x
COc1cc(/C=C(\C#N)C(=O)NCCc2ccccc2)cc(OC)c1O	-5%	3%	u	-21%
Cc1ccc(C2=NC(=O)/C(=C/c3cc(O)c(O)c(Br)c3)S2)cc1	6.3µM*	2%	16µM*	18µM*	Giardia growth=7%[10.4 µM];Mammalian tox=-18%;Giardia FBPA inh-2=-15%;Rabbit FBPA inh=-9%;GAPDH counter=10%
CC(C)c1ccc(NC(=O)CSc2nc(=O)n(Cc3cccnc3)c3c2CCC3)cc1	x	-3%	x	x
CC12CCC=CC1C(c1ccc(F)c(Br)c1)N(Cc1ccccc1)C2=O (configuration not stated)	x	x	11%	x
CC(C)C[C@H](NC(=O)[C@@H](N)Cc1ccccc1)C(=O)N[C@@H](Cc1ccccc1)C(=O)N[C@@H](CCC(N)=O)C(=O)N1CCC[C@H]1C(=O)N[C@@H](CCC(N)=O)C(=O)N[C@@H](CCCN=C(N)N)C(=O)N[C@@H](Cc1ccccc1)C(N)=O	x	x	4%	x
CCn1c(CSc2nnc(-c3cccnc3)n2-c2ccccc2C)nc2cc(C(=O)O)ccc21	-7%	-5%	7.9µM*	-10%	Giardia growth=39%;Mammalian tox=10%;Giardia FBPA inh-2=u;Rabbit FBPA inh=-20%;GAPDH counter=-18%
CC(=O)N(C)C	x	x	4%	x
CC(C)CO/N=C1/C[C@@H](O)[C@@H](O)[C@@H]2[C@@H]3C(=O)N(C(C)(C)C)C(=O)[C@H]3CC[C@@H]12	x	x	-1%[12.9 µM]	x
Cn1ccnc1P(=S)(c1nccn1C)c1nccn1C	9%	u	7.9µM*	-14%	Giardia growth=13%[38.3 µM];Mammalian tox=5%;Giardia FBPA inh-2=2%;Rabbit FBPA inh=5%;GAPDH counter=-2%
CCn1c(CSc2n[nH]c(N)n2)nc2cc(C(=O)O)ccc21	0%	5%	16µM*	-24%	Giardia growth=21%;Mammalian tox=-4%;Giardia FBPA inh-2=-10%;Rabbit FBPA inh=-5%;GAPDH counter=-1%
COc1ccc(-n2c(/C=C/c3ccc(O)c(OC)c3)nc3ccccc3c2=O)cc1	-5%	4%	3%	51%
CCOc1cc(/C=N/NC(N)=O)ccc1OC(=O)c1ccc(C)cc1	-1%	-1%	-1%	33%
COc1ccccc1-n1c(-c2ccco2)n[nH]c1=S	-1%	-8%	14µM*	-18%	Giardia growth=3%[10.4 µM];Mammalian tox=6%;Giardia FBPA inh-2=-3%;Rabbit FBPA inh=14%;GAPDH counter=-8%
CCN(CC)C(=O)c1c(C)[nH]c(=S)c(C#N)c1-c1ccco1	-1%	6%	10µM*	38%	Giardia growth=1%;Mammalian tox=1%;Giardia FBPA inh-2=5%;Rabbit FBPA inh=-3%;GAPDH counter=8%
CC(=O)OCCN1C(=O)c2c(C)nc3ccc(S(=O)(=O)N4CCOCC4)cc3c2C1=O	x	x	-10%	x
CNC(=O)C1CCC(Cn2c(=O)c3sccc3n(CC(=O)Nc3cc(C)cc(C)c3)c2=O)CC1 (configuration not stated)	x	-6%	x	x
NC(=O)c1cccc2c1-c1ccccc1/C2=N/NC(N)=S	1%	-1%	11µM*	-15%	Giardia growth=-23%;Mammalian tox=-28%;Giardia FBPA inh-2=-3%;Rabbit FBPA inh=0%;GAPDH counter=9%
CC[C@H](C)[C@H](NC(=O)[C@H](Cc1ccc(O)cc1)NC(=O)[C@@H]1CCCN1C(=O)[C@H](CCCCN)NC(=O)[C@@H](N)CCCCN)C(=O)N[C@@H](CC(C)C)C(=O)O	x	x	3%	x
CC(C)CC(=O)N1CCN(Cc2ccc(Cl)cc2)CC1	3%	u	28µM*	12%	Giardia growth=-30%;Mammalian tox=-3%;Giardia FBPA inh-2=0%;Rabbit FBPA inh=4%;GAPDH counter=8%
CCOC(=O)N1CCN(c2cc3[nH]c(=S)[nH]c3cc2F)CC1	-1%	u	-5%	-3%
COc1cc(/C=C(\C#N)C(=O)c2c[nH]c3ccccc23)cc(OC)c1O	2%	7%	7.9µM*	-34%	Giardia growth=-18%;Mammalian tox=3%;Giardia FBPA inh-2=2µM*;Rabbit FBPA inh=u;GAPDH counter=u
[NH-]c1ncnc2c1N=C[N+]2=CC=CCO	0%	1%	8.9µM*	-14%	Giardia growth=-10%[38.3 µM];Mammalian tox=8%;Giardia FBPA inh-2=2%;Rabbit FBPA inh=6%;GAPDH counter=11%
SMILES	SARS PLP yeast	AmpC detergent	Giardia FBPA inh-1	AmpC inh no detg	others
CC(=O)OCC(NC(=O)C(CCCCNC(=O)OCc1ccccc1)NC(=O)OC(C)(C)C)C1OC(n2cc(F)c(=O)[nH]c2=O)C(OC(C)=O)C1OC(C)=O (configuration not stated)	x	x	7%	x
Cc1nnc(N/N=C/c2ccccc2F)n1N	-5%	-7%	u	14%
COc1ccc(C(=O)Nc2cccc(/C(C)=N\NC(=O)c3ccoc3C)c2)cc1OC	-4%	1%	-10%	3%
Cc1ccccc1Cn1nc(C)c(NC(=O)c2noc3c2CCc2ccccc2-3)c1C	-12%	u	-5%	4µM*
Oc1ccc(/C=N/Nc2nc(-c3ccc(Cl)cc3)cc(C(F)(F)F)n2)cc1	-7%	-9%	-4%	16µM*
CCOc1ccc(S(=O)(=O)NCC(c2ccc(N(C)C)cc2)N2CCCC2)cc1 (configuration not stated)	x	15%	x	x
CN(C)[C@H]1C(=O)C(C(=O)NCN2CCCC2)=C(O)[C@]2(O)C(=O)C3=C(O)c4c(O)cccc4[C@@](C)(O)[C@H]3C[C@@H]12	x	x	4.5µM*	x
O=C(CN1CCCC1)Nc1ccc(OC(F)(F)F)cc1	5%	-7%	u	14%
COc1cccc(-c2nc(CS(=O)(=O)CC(=O)Nc3cccc(C)c3C)c(C)o2)c1	-13%	u	3%	45µM*
O=c1[nH]c(=S)[nH]c2sccc12	3%	10%	7.1µM*	-12%	Giardia growth=-6%[38.3 µM];Mammalian tox=-6%;Giardia FBPA inh-2=-12%;Rabbit FBPA inh=-15%;GAPDH counter=-9%
Cc1ccc(S(=O)(=O)N2CCCCC2)cc1NC(=O)CNCc1ccco1	0%	-1%	7.9µM*	28%	Giardia growth=u;Mammalian tox=7%;Giardia FBPA inh-2=9%;Rabbit FBPA inh=3%;GAPDH counter=1%
O=c1oc2cc(O)ccc2cc1-c1ccc2c(c1)OCCO2	x	x	4%	x
Oc1ccc(C2C[C@H]3CC[C@@H]2C3)cc1O (some centres not stated)	-3%	0%	28µM*	-54%	Giardia growth=-18%;Mammalian tox=-5%;Giardia FBPA inh-2=14µM*;Rabbit FBPA inh=32µM*;GAPDH counter=32µM*
Cc1ccc(CN2CCCC(C(=O)N3CCCC3)C2)cc1 (configuration not stated)	-2%	1%	25µM*	-6%	Giardia growth=-4%[10.4 µM];Mammalian tox=9%;Giardia FBPA inh-2=6%;Rabbit FBPA inh=8%;GAPDH counter=5%
O=C(CNCc1ccco1)Nc1ccc(N2CCCCCC2)cc1	1%	-9%	18µM*	4%	Giardia growth=u;Mammalian tox=-8%;Giardia FBPA inh-2=-11%;Rabbit FBPA inh=-15%;GAPDH counter=-12%

Screens as filed in PubChem BioAssay.
